According to paper PMC11006913:

What was measured:
Assay in all cases: PBM; 200 nM protein, PBS
Conditions in all cases: dsDNA, one strand shown
[1] = molecular target: HESX1 (Homo sapiens, UniProt Q9UBX0 95-180, R165K)
[2] = molecular target: SHOX (Homo sapiens, UniProt O15266 103-189)
[3] = molecular target: ALX4 (Homo sapiens, UniProt Q9H161 200-286, Q225E)
[4] = molecular target: HESX1 (Homo sapiens, UniProt Q9UBX0 95-180)
[5] = molecular target: ALX1 (Homo sapiens, UniProt Q15699 118-204, L144V)
ALX1 (Homo sapiens, UniProt Q15699 118-204, L144V), sequence (Q15699 118-204 L144V): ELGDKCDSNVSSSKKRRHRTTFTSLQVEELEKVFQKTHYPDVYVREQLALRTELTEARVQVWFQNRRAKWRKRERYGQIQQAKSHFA

[6] = molecular target: ALX3 (Homo sapiens, UniProt O95076 139-225, N203Q)
ALX3 (Homo sapiens, UniProt O95076 139-225, N203Q), sequence (O95076 139-225 N203Q): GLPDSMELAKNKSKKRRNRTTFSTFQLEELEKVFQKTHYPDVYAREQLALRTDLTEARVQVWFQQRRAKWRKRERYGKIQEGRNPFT

[7] = molecular target: SHOX (Homo sapiens, UniProt O15266 103-189, R173C)
SHOX (Homo sapiens, UniProt O15266 103-189, R173C), sequence (O15266 103-189 R173C): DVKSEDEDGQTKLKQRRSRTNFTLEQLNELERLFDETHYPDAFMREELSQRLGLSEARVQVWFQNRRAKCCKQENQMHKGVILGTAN

[8] = molecular target: ALX1 (Homo sapiens, UniProt Q15699 118-204, L144R)
ALX1 (Homo sapiens, UniProt Q15699 118-204, L144R), sequence (Q15699 118-204 L144R): as the sequence (Q15699 118-204 L144V) above, with V27R counted along it

[9] = molecular target: ALX3 (Homo sapiens, UniProt O95076 139-225)
ALX3 (Homo sapiens, UniProt O95076 139-225), sequence (O95076 139-225): as the sequence (O95076 139-225 N203Q) above, with Q65N counted along it

[10] = molecular target: PROP1 (Homo sapiens, UniProt O75360 56-141)
PROP1 (Homo sapiens, UniProt O75360 56-141), sequence (O75360 56-141): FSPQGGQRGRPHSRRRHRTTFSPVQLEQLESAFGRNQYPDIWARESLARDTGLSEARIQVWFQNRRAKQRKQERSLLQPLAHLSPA

[11] = molecular target: HESX1 (Homo sapiens, UniProt Q9UBX0 95-180, R109Q)
HESX1 (Homo sapiens, UniProt Q9UBX0 95-180, R109Q), sequence (Q9UBX0 95-180 R109Q): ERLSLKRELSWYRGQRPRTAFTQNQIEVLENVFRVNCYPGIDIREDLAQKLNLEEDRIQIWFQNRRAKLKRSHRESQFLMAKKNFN

[12] = molecular target: PROP1 (Homo sapiens, UniProt O75360 56-141, R99H)
PROP1 (Homo sapiens, UniProt O75360 56-141, R99H), sequence (O75360 56-141 R99H): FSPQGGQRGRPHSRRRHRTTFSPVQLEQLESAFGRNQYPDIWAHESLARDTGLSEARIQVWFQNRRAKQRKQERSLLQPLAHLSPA

[13] = molecular target: ALX3 (Homo sapiens, UniProt O95076 139-225, L168Q)
ALX3 (Homo sapiens, UniProt O95076 139-225, L168Q), sequence (O95076 139-225 L168Q): as the sequence (O95076 139-225 N203Q) above, with L30Q, Q65N counted along it

[14] = molecular target: HESX1 (Homo sapiens, UniProt Q9UBX0 95-180, P111T)
HESX1 (Homo sapiens, UniProt Q9UBX0 95-180, P111T), sequence (Q9UBX0 95-180 P111T): as the sequence (Q9UBX0 95-180 R109Q) above, with Q15R, P17T counted along it

[15] = molecular target: ALX3 (Homo sapiens, UniProt O95076 139-225, L168V)
ALX3 (Homo sapiens, UniProt O95076 139-225, L168V), sequence (O95076 139-225 L168V): as the sequence (O95076 139-225 N203Q) above, with L30V, Q65N counted along it

[16] = molecular target: PROP1 (Homo sapiens, UniProt O75360 56-141, F88S)
PROP1 (Homo sapiens, UniProt O75360 56-141, F88S), sequence (O75360 56-141 F88S): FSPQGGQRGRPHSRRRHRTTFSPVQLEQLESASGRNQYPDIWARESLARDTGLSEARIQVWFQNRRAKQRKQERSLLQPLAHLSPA

[17] = molecular target: HESX1 (Homo sapiens, UniProt Q9UBX0 95-180, F115L)
HESX1 (Homo sapiens, UniProt Q9UBX0 95-180, F115L), sequence (Q9UBX0 95-180 F115L): as the sequence (Q9UBX0 95-180 R109Q) above, with Q15R, F21L counted along it

[18] = molecular target: ALX1 (Homo sapiens, UniProt Q15699 118-204)
ALX1 (Homo sapiens, UniProt Q15699 118-204), sequence (Q15699 118-204): as the sequence (Q15699 118-204 L144V) above, with V27L counted along it

[19] = molecular target: ALX3 (Homo sapiens, UniProt O95076 139-225, N203S)
ALX3 (Homo sapiens, UniProt O95076 139-225, N203S), sequence (O95076 139-225 N203S): as the sequence (O95076 139-225 N203Q) above, with Q65S counted along it

[20] = molecular target: MSX2 (Homo sapiens, UniProt P35548 130-214, R199I)
MSX2, sequence (P35548 130-214 R199I): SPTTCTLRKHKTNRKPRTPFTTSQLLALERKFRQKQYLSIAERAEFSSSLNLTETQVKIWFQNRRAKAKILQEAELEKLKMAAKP

HESX1 (Homo sapiens, UniProt Q9UBX0 95-180, R165K), sequence (Q9UBX0 95-180 R165K): as the sequence (Q9UBX0 95-180 R109Q) above, with Q15R, R71K counted along it
SHOX (Homo sapiens, UniProt O15266 103-189), sequence (O15266 103-189): as the sequence (O15266 103-189 R173C) above, with C71R counted along it
HESX1 (Homo sapiens, UniProt Q9UBX0 95-180), sequence (Q9UBX0 95-180): as the sequence (Q9UBX0 95-180 R109Q) above, with Q15R counted along it
ALX4, sequence (Q9H161 200-286 Q225E): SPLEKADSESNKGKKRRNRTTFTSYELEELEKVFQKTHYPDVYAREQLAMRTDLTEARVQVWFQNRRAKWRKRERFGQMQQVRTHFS

| Sequence | binding signal [1] | binding signal [2] | binding signal [3] | binding signal [4] | binding signal [5] | binding signal [6] | binding signal [7] | binding signal [8] | binding signal [9] | binding signal [10] | binding signal [11] | binding signal [12] | binding signal [13] | binding signal [14] | binding signal [15] | binding signal [16] | binding signal [17] | binding signal [18] | binding signal [19] | binding signal [20] |
| --- | --- | --- | --- | --- | --- | --- | --- | --- | --- | --- | --- | --- | --- | --- | --- | --- | --- | --- | --- | --- |
| CAAATTAA | 11.5 upbm affinity estimate (log intensity, higher = more binding, comparable within an allelic series) | 11.7 upbm affinity estimate (log intensity, higher = more binding, comparable within an allelic series) | 12.9 upbm affinity estimate (log intensity, higher = more binding, comparable within an allelic series) | 11.5 upbm affinity estimate (log intensity, higher = more binding, comparable within an allelic series) | 11.6 upbm affinity estimate (log intensity, higher = more binding, comparable within an allelic series) | 8.38 upbm affinity estimate (log intensity, higher = more binding, comparable within an allelic series) | 9.3 upbm affinity estimate (log intensity, higher = more binding, comparable within an allelic series) | 11.1 upbm affinity estimate (log intensity, higher = more binding, comparable within an allelic series) | 12.4 upbm affinity estimate (log intensity, higher = more binding, comparable within an allelic series) | 11 upbm affinity estimate (log intensity, higher = more binding, comparable within an allelic series) | 8.49 upbm affinity estimate (log intensity, higher = more binding, comparable within an allelic series) | 10.7 upbm affinity estimate (log intensity, higher = more binding, comparable within an allelic series) | 10.4 upbm affinity estimate (log intensity, higher = more binding, comparable within an allelic series) | 10.1 upbm affinity estimate (log intensity, higher = more binding, comparable within an allelic series) | 9.81 upbm affinity estimate (log intensity, higher = more binding, comparable within an allelic series) | 7.49 upbm affinity estimate (log intensity, higher = more binding, comparable within an allelic series) | 7.67 upbm affinity estimate (log intensity, higher = more binding, comparable within an allelic series) | 12.1 upbm affinity estimate (log intensity, higher = more binding, comparable within an allelic series) | 8.48 upbm affinity estimate (log intensity, higher = more binding, comparable within an allelic series) | – |
| AATTAACG | 11.7 upbm affinity estimate (log intensity, higher = more binding, comparable within an allelic series) | 11.6 upbm affinity estimate (log intensity, higher = more binding, comparable within an allelic series) | 13 upbm affinity estimate (log intensity, higher = more binding, comparable within an allelic series) | 11.7 upbm affinity estimate (log intensity, higher = more binding, comparable within an allelic series) | 11.6 upbm affinity estimate (log intensity, higher = more binding, comparable within an allelic series) | 8.41 upbm affinity estimate (log intensity, higher = more binding, comparable within an allelic series) | 9.39 upbm affinity estimate (log intensity, higher = more binding, comparable within an allelic series) | 11.2 upbm affinity estimate (log intensity, higher = more binding, comparable within an allelic series) | 12.5 upbm affinity estimate (log intensity, higher = more binding, comparable within an allelic series) | 11.3 upbm affinity estimate (log intensity, higher = more binding, comparable within an allelic series) | 8.98 upbm affinity estimate (log intensity, higher = more binding, comparable within an allelic series) | 11.2 upbm affinity estimate (log intensity, higher = more binding, comparable within an allelic series) | 10.5 upbm affinity estimate (log intensity, higher = more binding, comparable within an allelic series) | 10.4 upbm affinity estimate (log intensity, higher = more binding, comparable within an allelic series) | 10.1 upbm affinity estimate (log intensity, higher = more binding, comparable within an allelic series) | 7.84 upbm affinity estimate (log intensity, higher = more binding, comparable within an allelic series) | 7.64 upbm affinity estimate (log intensity, higher = more binding, comparable within an allelic series) | 12.2 upbm affinity estimate (log intensity, higher = more binding, comparable within an allelic series) | 8.55 upbm affinity estimate (log intensity, higher = more binding, comparable within an allelic series) | 12.2 upbm affinity estimate (log intensity, higher = more binding, comparable within an allelic series) |
| CAATTAGG | 12.5 upbm affinity estimate (log intensity, higher = more binding, comparable within an allelic series) | 12.1 upbm affinity estimate (log intensity, higher = more binding, comparable within an allelic series) | 12.8 upbm affinity estimate (log intensity, higher = more binding, comparable within an allelic series) | 12.7 upbm affinity estimate (log intensity, higher = more binding, comparable within an allelic series) | 11.5 upbm affinity estimate (log intensity, higher = more binding, comparable within an allelic series) | 8.27 upbm affinity estimate (log intensity, higher = more binding, comparable within an allelic series) | 9.72 upbm affinity estimate (log intensity, higher = more binding, comparable within an allelic series) | 10.9 upbm affinity estimate (log intensity, higher = more binding, comparable within an allelic series) | 12.2 upbm affinity estimate (log intensity, higher = more binding, comparable within an allelic series) | 11.3 upbm affinity estimate (log intensity, higher = more binding, comparable within an allelic series) | 9.39 upbm affinity estimate (log intensity, higher = more binding, comparable within an allelic series) | 11.5 upbm affinity estimate (log intensity, higher = more binding, comparable within an allelic series) | 10.4 upbm affinity estimate (log intensity, higher = more binding, comparable within an allelic series) | 11.2 upbm affinity estimate (log intensity, higher = more binding, comparable within an allelic series) | 9.81 upbm affinity estimate (log intensity, higher = more binding, comparable within an allelic series) | 7.6 upbm affinity estimate (log intensity, higher = more binding, comparable within an allelic series) | 7.73 upbm affinity estimate (log intensity, higher = more binding, comparable within an allelic series) | 12.1 upbm affinity estimate (log intensity, higher = more binding, comparable within an allelic series) | 8.37 upbm affinity estimate (log intensity, higher = more binding, comparable within an allelic series) | 12.7 upbm affinity estimate (log intensity, higher = more binding, comparable within an allelic series) |
| CCGAGCGG | 6.41 upbm affinity estimate (log intensity, higher = more binding, comparable within an allelic series) | 6.99 upbm affinity estimate (log intensity, higher = more binding, comparable within an allelic series) | – | 6.46 upbm affinity estimate (log intensity, higher = more binding, comparable within an allelic series) | – | – | 7.07 upbm affinity estimate (log intensity, higher = more binding, comparable within an allelic series) | – | – | – | 6.48 upbm affinity estimate (log intensity, higher = more binding, comparable within an allelic series) | – | – | 6.49 upbm affinity estimate (log intensity, higher = more binding, comparable within an allelic series) | – | – | 6.36 upbm affinity estimate (log intensity, higher = more binding, comparable within an allelic series) | – | – | – |
| CCCAATTA | 13.2 upbm affinity estimate (log intensity, higher = more binding, comparable within an allelic series) | 12.5 upbm affinity estimate (log intensity, higher = more binding, comparable within an allelic series) | 13.5 upbm affinity estimate (log intensity, higher = more binding, comparable within an allelic series) | 13.1 upbm affinity estimate (log intensity, higher = more binding, comparable within an allelic series) | 11.9 upbm affinity estimate (log intensity, higher = more binding, comparable within an allelic series) | 8.37 upbm affinity estimate (log intensity, higher = more binding, comparable within an allelic series) | 9.78 upbm affinity estimate (log intensity, higher = more binding, comparable within an allelic series) | 11.6 upbm affinity estimate (log intensity, higher = more binding, comparable within an allelic series) | 12.6 upbm affinity estimate (log intensity, higher = more binding, comparable within an allelic series) | 11.6 upbm affinity estimate (log intensity, higher = more binding, comparable within an allelic series) | 9.78 upbm affinity estimate (log intensity, higher = more binding, comparable within an allelic series) | 11.8 upbm affinity estimate (log intensity, higher = more binding, comparable within an allelic series) | 10.7 upbm affinity estimate (log intensity, higher = more binding, comparable within an allelic series) | 11.7 upbm affinity estimate (log intensity, higher = more binding, comparable within an allelic series) | 10.2 upbm affinity estimate (log intensity, higher = more binding, comparable within an allelic series) | 7.5 upbm affinity estimate (log intensity, higher = more binding, comparable within an allelic series) | 8.14 upbm affinity estimate (log intensity, higher = more binding, comparable within an allelic series) | 12.5 upbm affinity estimate (log intensity, higher = more binding, comparable within an allelic series) | 8.52 upbm affinity estimate (log intensity, higher = more binding, comparable within an allelic series) | 13 upbm affinity estimate (log intensity, higher = more binding, comparable within an allelic series) |
| AACTAATT | 11.5 upbm affinity estimate (log intensity, higher = more binding, comparable within an allelic series) | 11.5 upbm affinity estimate (log intensity, higher = more binding, comparable within an allelic series) | 12.7 upbm affinity estimate (log intensity, higher = more binding, comparable within an allelic series) | 11.5 upbm affinity estimate (log intensity, higher = more binding, comparable within an allelic series) | 11.5 upbm affinity estimate (log intensity, higher = more binding, comparable within an allelic series) | 8.44 upbm affinity estimate (log intensity, higher = more binding, comparable within an allelic series) | 9.12 upbm affinity estimate (log intensity, higher = more binding, comparable within an allelic series) | 11.2 upbm affinity estimate (log intensity, higher = more binding, comparable within an allelic series) | 12.4 upbm affinity estimate (log intensity, higher = more binding, comparable within an allelic series) | 11.2 upbm affinity estimate (log intensity, higher = more binding, comparable within an allelic series) | 8.89 upbm affinity estimate (log intensity, higher = more binding, comparable within an allelic series) | 11.1 upbm affinity estimate (log intensity, higher = more binding, comparable within an allelic series) | 10.3 upbm affinity estimate (log intensity, higher = more binding, comparable within an allelic series) | 10.3 upbm affinity estimate (log intensity, higher = more binding, comparable within an allelic series) | 9.88 upbm affinity estimate (log intensity, higher = more binding, comparable within an allelic series) | 7.84 upbm affinity estimate (log intensity, higher = more binding, comparable within an allelic series) | 7.81 upbm affinity estimate (log intensity, higher = more binding, comparable within an allelic series) | 12.3 upbm affinity estimate (log intensity, higher = more binding, comparable within an allelic series) | 8.58 upbm affinity estimate (log intensity, higher = more binding, comparable within an allelic series) | 12.2 upbm affinity estimate (log intensity, higher = more binding, comparable within an allelic series) |
| CAATTAGA | 12.3 upbm affinity estimate (log intensity, higher = more binding, comparable within an allelic series) | 11.9 upbm affinity estimate (log intensity, higher = more binding, comparable within an allelic series) | 12.8 upbm affinity estimate (log intensity, higher = more binding, comparable within an allelic series) | 12.5 upbm affinity estimate (log intensity, higher = more binding, comparable within an allelic series) | 11.4 upbm affinity estimate (log intensity, higher = more binding, comparable within an allelic series) | 8.27 upbm affinity estimate (log intensity, higher = more binding, comparable within an allelic series) | 9.38 upbm affinity estimate (log intensity, higher = more binding, comparable within an allelic series) | 11.1 upbm affinity estimate (log intensity, higher = more binding, comparable within an allelic series) | 12.4 upbm affinity estimate (log intensity, higher = more binding, comparable within an allelic series) | 11.4 upbm affinity estimate (log intensity, higher = more binding, comparable within an allelic series) | 8.75 upbm affinity estimate (log intensity, higher = more binding, comparable within an allelic series) | 11.4 upbm affinity estimate (log intensity, higher = more binding, comparable within an allelic series) | 10.4 upbm affinity estimate (log intensity, higher = more binding, comparable within an allelic series) | 10.9 upbm affinity estimate (log intensity, higher = more binding, comparable within an allelic series) | 9.72 upbm affinity estimate (log intensity, higher = more binding, comparable within an allelic series) | 7.51 upbm affinity estimate (log intensity, higher = more binding, comparable within an allelic series) | 7.65 upbm affinity estimate (log intensity, higher = more binding, comparable within an allelic series) | 12.2 upbm affinity estimate (log intensity, higher = more binding, comparable within an allelic series) | 8.34 upbm affinity estimate (log intensity, higher = more binding, comparable within an allelic series) | 12.6 upbm affinity estimate (log intensity, higher = more binding, comparable within an allelic series) |
